PD-1 reversal: activators reversing PD-1 mediated T-cell inhibition; primary human CD4 T cells, PD-L1 beads, CellTiter-Glo 96 h; activation, % (no concentration beside the values); 29,000 tested, under 10 active; call rule not given here
U2OS ROS induce: inducers of reactive oxygen species in cancer cells; U2OS ROS induction, H2DCF-DA fluorescence; ROS induction (% of piperlongumine), % at 10 µM; 46,000 compounds, 2% hits; in the data active = ROS induction above about 79%, passing the limit was not always enough; inconclusive = no clear call, values can overlap the other calls
NOMO-1 viab: STK33 inhibitor candidate reducing NOMO-1 cell viability | AID 2330 | inhibition, % (concentration not given with the values) | NOMO-1 AML viability, CellTiter-Glo luminescence, 72 h | 37,000 compounds, 7.5% hits; in the data active = inhibition above about 80%; inconclusive = no clear call, values can overlap the other calls
A number is an active result; i = inactive; ? = inconclusive; nt = no result shown. This excerpt belongs to a sample that is enriched for hits.

SMILES | PD-1 reversal | U2OS ROS induce | NOMO-1 viab
C[C@H](CO)N1C[C@H](C)[C@H](CN(C)Cc2ccc(Cl)c(Cl)c2)Oc2ccc(NC(=O)Nc3ccccc3)cc2C1=O | i | i | 113.4
CCn1c(-c2ccccc2)ccc1C(O)C(F)(F)F (centres undefined) | nt | i | nt
CCCCn1c2ccccc2c2nnc(SCCN3CCOCC3)nc21 | i | 155 | i
CCOC(=O)c1sc(SCCS(=O)(=O)c2ccc(Cl)cc2)c2c1CCCC2=O | i | i | i
Cc1ccnc(NC(c2ccc([N+](=O)[O-])cc2)c2ccc3ccc(C)nc3c2O)c1 (centres undefined) | nt | nt | 118
S=C(Nc1ccc(Cl)c(Cl)c1)NC1CCCC1 | nt | i | nt
COC(=O)c1cc(NC(=O)CSc2nnc(N)s2)ccc1Cl | i | i | 110
Cc1nc2ccccc2c(=O)n1/N=C/c1ccsc1 | nt | i | nt
C[C@H](CO)N1C[C@H](C)[C@H](CN(C)S(=O)(=O)c2ccc(Cl)cc2)Oc2ccc(NC(=O)C3CC3)cc2CC1=O | i | 123 | ?
CCOC(=O)c1cc2c(c(CSc3ccc(C(F)(F)F)cn3)c1)OCOC2 | nt | i | nt
CCNC(=O)Oc1ccccc1 | i | i | i
CC(C)(C)C(=O)NCC(c1cccnc1)N1CCN(c2ccccc2)CC1 (centres undefined) | nt | i | nt
COC(=O)c1ccc(NC(=O)CN(c2ccc(F)c(Cl)c2)S(C)(=O)=O)cc1 | i | i | i
Cc1cc(C(=O)Nc2cccc3c2O[C@@H](CN(C)Cc2ccc(C(=O)O)cc2)[C@H](C)CN([C@H](C)CO)C3=O)n(C)n1 | i | i | i
COC(=O)Oc1ccc2c(=O)c(-c3ccccc3)coc2c1 | nt | i | nt
O=C(/C=N/O)Nc1cc(C(F)(F)F)cc(C(F)(F)F)c1 | i | i | 116
C[C@@H]1CCCCO[C@@H](CN(C)Cc2ccc(C(F)(F)F)cc2)[C@@H](C)CN([C@H](C)CO)C(=O)c2cc(NC(=O)NC3CCCCC3)ccc2O1 | i | i | ?
C[C@@H]1CN([C@@H](C)CO)C(=O)c2cc(NC(=O)Cc3ccccc3)ccc2O[C@@H]1CN(C)Cc1ccccc1 | nt | i | i
Cc1ccc2c(=O)c(C(=O)c3ccccc3)coc2c1 | i | i | 130.3
Cc1ccnc(NC(c2cc(C)ccc2C)c2ccc3ccc(C)nc3c2O)c1 (centres undefined) | i | i | i
O=C(N/N=C/c1ccc(O)c2ccccc12)c1ccccn1 | nt | i | nt
C[C@@H]1CN([C@H](C)CO)C(=O)c2cc(NC(=O)NC3CCCCC3)ccc2O[C@@H]1CN(C)Cc1ccncc1 | i | i | i
CCOC(=O)c1noc(C)c1-c1csc(COc2cc(Cl)cc(Cl)c2)n1 | nt | i | nt
C=CC(C)(C)c1c2c(c(O)c3c(=O)c4ccc(O)c(O)c4oc13)C=CC(C)(C)O2 | nt | i | 106.7
C[C@H](CO)N1C[C@H](C)[C@@H](CN(C)Cc2ccc(-c3ccccc3)cc2)Oc2ccc(NC(=O)C3CCCCC3)cc2C1=O | i | 104 | i
SMILES | PD-1 reversal | U2OS ROS induce | NOMO-1 viab
CC(C)(C)c1ccc(NC(=O)Nc2ccc3c(c2)OCCO3)cc1 | nt | i | nt
COc1ccc(CCNC(=O)CSc2nc3c(sc4ccccc43)c(=O)n2CCO)cc1OC | nt | i | nt
C[C@H]1CN([C@@H](C)CO)C(=O)c2cccc(NC(=O)NC3CCCCC3)c2O[C@@H]1CN(C)S(=O)(=O)c1ccc(Cl)cc1 | i | i | i
C[C@@H]1CCCCO[C@@H](CN(C)S(=O)(=O)c2cccs2)[C@@H](C)CN([C@H](C)CO)C(=O)c2cc(NS(=O)(=O)c3ccc(Cl)cc3)ccc2O1 | i | i | 86
COc1ccc(CCC(=O)O)c(O)c1 | i | i | i
C[C@H]1CN([C@@H](C)CO)C(=O)c2cccc(NC(=O)Nc3ccc(C(F)(F)F)cc3)c2O[C@H]1CN(C)Cc1ccc(Oc2ccccc2)cc1 | nt | i | i
CCCCc1c(-c2ccc(OC)cc2)[nH]c2nccnc12 | i | i | i
CCOc1cc(C(=S)N2CCCC2)ccc1OCc1ccccc1F | nt | i | nt
O=C(CSc1ccc(-c2ccncc2)nn1)Nc1ccccc1 | nt | i | nt
C/C=C/[C@H](CC(=O)N1Cc2ccccc2C[C@H]1CO)[Si](C)(C)c1ccc(OC)cc1 | nt | 94 | nt
COc1ccc(NC(=O)Nc2ccc3c(c2)C(=O)N([C@H](C)CO)C[C@H](C)[C@@H](CN(C)Cc2ccc(Cl)c(Cl)c2)O3)cc1 | i | i | i
O=C(O)[C@H]1O[C@@H](Oc2cc(O)c3c(=O)c(-c4ccc(O)cc4)coc3c2)[C@H](O)[C@@H](O)[C@@H]1O | i | i | 108
COc1ccc(NC(=O)N(C)C[C@H]2Oc3c(NC(=O)C4CC4)cccc3C(=O)N([C@@H](C)CO)C[C@H]2C)cc1 | i | i | i
C[C@@H]1CN([C@@H](C)CO)C(=O)c2cccc(NC(=O)Nc3ccc(F)cc3)c2O[C@@H]1CN(C)Cc1ccc(C(=O)Nc2ccccc2N)cc1 | i | i | 140
COc1ccc(NC(=O)Nc2cccc3c2O[C@@H](CN(C)Cc2ccc(Cl)c(Cl)c2)[C@@H](C)CN([C@H](C)CO)C3=O)cc1 | i | i | 97
C=CCN=C(SC)N1CCN(C(=NCC=C)SC)CC1 | nt | i | nt
N#Cc1c(-c2ccco2)cc(-c2cccs2)nc1OCc1ccc(F)cc1 | i | i | i
C[C@@H]1CN([C@H](C)CO)C(=O)c2cccc(NC(=O)Nc3ccc(C(F)(F)F)cc3)c2O[C@@H]1CN(C)C(=O)Nc1ccccc1 | i | i | 105
COC(=O)c1c(C)oc2ccc(OC(=O)c3ccc(OC)cc3)cc12 | nt | i | nt
C[C@H](CO)N1C[C@H](C)[C@H](CN(C)Cc2ccccc2)Oc2c(NC(=O)c3nc4ccccc4s3)cccc2C1=O | i | i | i
C[C@@H]1CN([C@@H](C)CO)C(=O)Cc2cc(NS(=O)(=O)c3ccc(Cl)cc3)ccc2O[C@@H]1CN(C)Cc1ccc(-c2ccccc2)cc1 | i | i | i
C=CCNC(=O)[C@@H]1[C@H]2C(=O)O[C@H](c3ccccc3)[C@H](c3ccccc3)N2[C@H](c2ccccc2OCCO)[C@@]12C(=O)N(C(=O)OCCOC)c1ccccc12 | nt | 183 | nt
O=C(Nc1ccc(OCc2ccccc2)cc1)N1CCN(c2ccccn2)CC1 | nt | i | nt
COc1ccc(NC(=O)Nc2cccc3c2O[C@@H](CN(C)Cc2ccc(Cl)c(Cl)c2)[C@@H](C)CN([C@@H](C)CO)C3=O)cc1 | i | i | 121
C[C@H]1CN([C@@H](C)CO)C(=O)c2cc(NC(=O)Nc3ccc(C(F)(F)F)cc3)ccc2O[C@@H]1CN(C)CC1CCCCC1 | i | i | i
C[C@@H]1CN([C@@H](C)CO)C(=O)c2cccc(NS(=O)(=O)c3ccc(Cl)cc3)c2O[C@@H]1CN(C)S(=O)(=O)c1cccs1 | i | i | 85
Cc1cc(Cl)ccc1NC(=O)CN(c1cccc(Cl)c1)S(C)(=O)=O | i | i | i
